This is an account of results in PubChem BioAssay (NCI).

This is part of a sample that, as a whole, favours compounds with a hit. Of some 83,000 tested, about 20% had one in any assay.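 Results are percent growth after 48 hours of single-concentration exposure. 100 means growth as in untreated cells, lower positive values show inhibition; negative values down to -100 show cell death.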 A number with no mark means an inactive call. Calls of active or inactive are those of the source. Rule for the calls: active = growth percent below 10; inactive = the rest.

The experiment deals with COLO 205 colon. Description: NCI-60 one-dose screen, 48 h (100 = growth as untreated, 0 = no growth, -100 = all killed). Conditions: 10 µM unless noted.
Regarding `Clc1cccc(Nc2ncnc3ccc(-c4cnc5[nH]ccc5c4)cc23)c1`, the growth was 83.4%.
For `Nc1cc(C(=O)NC[C@H]2CN(c3ccc(N4CCC(C(=O)O)CC4)cc3)C(=O)O2)ccc1Cl`, the growth was 104%.
As to `N#CSCC1CC(O)(c2ccccc2)CC(c2ccc(F)cc2)O1` (stereo not drawn), the growth was 16.6%.
Turning to `CCOC(=O)c1ccc2c(c1)nc(-c1ccccc1)n2C1CCCCC1`, the growth was 76.3%.
Under `Cc1cn(-c2cc(NC(=O)c3cncc(C#Cc4cnc(N)c5ncccc45)c3)cc(C(F)(F)F)c2)cn1` stands 28.4%; under `CCN(CC)Cc1cc(C=C2C(=O)NC(=S)NC2=O)cc(OC)c1O`, 117%; under `COc1cc(/C=C/C(=O)c2ccc(F)cc2)ccc1OCCCCOc1ccc(/C=C/C(=O)c2c(C)nc3ccccc3c2C)cc1OC`, 119%.
In the case of `O=C1/C(=C/c2cccc(F)c2)CN(C(=O)C(Cl)Cl)C/C1=C\c1cccc(F)c1`, the growth was -60% (active).
With `N#Cc1ccc(O)c(C2=NCC(c3ccccc3)O2)c1` (stereo not drawn), the growth was 36%.
On to `N=C(N)c1ccc(-c2ccc(-c3ccccc3)o2)cc1`, for which the growth is -87.7% (active).
With `COC12C=C/C(=C(/C(=O)OCc3ccncc3)C(=O)CCCCCCCCC3(OC)C=C/C(=C(/C(=O)OCc4ccncc4)C(=O)CCCCCCCC1)O3)O2` the figure was -25% (active).
Under `COC(=O)/C=C1/SC(=Nc2cccc(OC)c2)N(CCc2c[nH]c3ccc(O)cc23)C1=O` stands 106%.
Under `Cn1ccnc1C(=O)/C=C/c1ccc(CC(=O)Nc2cc(C(F)(F)F)cc(C(F)(F)F)c2)cc1` stands 98.3%.
